Measurements published in PubChem BioAssay AID1045 (SRMLSC, 2008).
Hit rate of the full screen: of about 1,500 compounds, about 1,400 (93%) were called active. No rule for the calls is given here. So high a share suggests a set chosen from earlier hits. Not all results are given here. Measured potencies and affinities stand elsewhere.

Assay: growth suppression of beta-catenin-knockout colon cells, dose response, cell-based, HCT116, human colon tumor (AID 1045)
Conditions: CellTiter-Glo, 60 h; series mostly up to 30 µM

outcome, inactive:
CCCNC(=O)OC[C@H]1O[C@H](CCO/N=C/[C@@H](NS(=O)(=O)c2ccc(C)cc2)[C@H](C)/C=C/CC(=O)OC)C=C[C@@H]1Oc1ccc(OC)cc1
O=C(Nc1ccccc1Cl)NC1(C(=O)N2CCCC2)CCCCC1
Cc1ccc(C(=O)c2coc3c2C(=O)C(=O)c2ccccc2-3)cc1
CCCC(=O)Nc1sc2c(c1C#N)CCCCC2
CCN1CCN(Cc2ccc(OCc3ccccc3)cc2)CC1
S=C(NCCc1ccc(Cl)cc1)Nc1ccc(Cl)cc1Cl
O=C(Nc1cccc(C(F)(F)F)c1)NC1CCCCC1
C=C1C(O)C[C@H]2C(=C)CCC3[C@H](OC(=O)[C@]3(O)CO)[C@@H]12 (stereo not given in full)
Cc1ccc2cc3cc(C(=O)NCc4ccc5c(c4)OCO5)oc3nc2c1
Nc1nnc(SCc2ccc(Cl)cc2)s1
O=C(NC(=S)Nc1ccc2c(c1)OCO2)c1ccc(Cl)cc1
COC(=O)CN1C(C)=Nc2ccc(Br)cc2C1c1ccccc1 (stereo not given)
COC(=O)C1=C(C)N(Cc2ccco2)C(=O)N[C@@H]1c1cccc(C(F)(F)F)c1
CCN1CCN(c2cc(C)c3cc(NC(=O)c4ccc5c(c4)OCO5)ccc3n2)CC1
CCN(CC)S(=O)(=O)c1ccc(NC2CCCc3ccccc32)nc1 (stereo not given)
COc1ccc(-c2cc(C(F)(F)F)nc(S(C)(=O)=O)n2)cc1OC
O=C(Nc1cccc(-c2nnc(-c3ccccc3)o2)c1)C1CCCCC1
Cc1ccccc1NC(=O)c1ccc2c(c1)OCCO2
CSc1n[nH]c(NCc2cccs2)n1
Cc1cc(C)n(C(=O)CNc2ccc(C)c(C)c2)n1
CCCC/C(C)=N\NC(=O)CNS(=O)(=O)c1ccc([N+](=O)[O-])cc1
COc1ccc(-n2c(O)c(/C=N/NS(=O)(=O)c3ccc(C)cc3)c3ccccc3c2=O)cc1OC
COCCN1C(=O)c2oc3ccccc3c(=O)c2C1c1ccc(OC)c(OC)c1 (stereo not given)
O=C(Nc1cccc(C(F)(F)F)c1)/C(=C\c1ccco1)NC(=O)c1cccs1
O=C(Nc1ccc(-c2nc3ccccc3o2)cc1)c1cccnc1
O=C(NCc1ccco1)C1CCN(S(=O)(=O)Cc2ccccc2)CC1
CCOC(=O)c1c(-c2ccc(C)cc2)csc1NC(=O)/C(C#N)=C/c1ccc(O)c(OC)c1
CCn1c(Cc2ccc(OC)cc2)nnc1SCC(=O)Nc1cccc(C(=O)OC)c1
Cc1ccc(C(=O)NCCc2nnc(SCC(=O)Nc3nc(-c4ccccc4)cs3)n2C)cc1
COc1ccc(-c2cc(C(F)F)n3ncc(C(=O)n4ccnc4C)c3n2)cc1
